Measured values reported in PubChem BioAssay AID1499 (Sanford-Burnham Center for Chemical Genomics, 2009).
About 65 (0.07%) of roughly 93,000 compounds were called active. The list comes from a sample in which actives are over-represented; it also holds similar structures and randomly drawn compounds. Unmarked numbers belong to inactive results.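 How the source made its calls: active means 10 µM primary screen giving 50% or more activity, confirmed by 40% or more on retest at that dose; inactive means the rest.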

The molecules below were run against Integrin beta-2 (Homo sapiens) + Integrin alpha-M (Homo sapiens) (UniProt P05107+P11215) (assay: agonists of integrin CD11b/CD18-fibrinogen binding – K562 cells, luminescence, primary screen (AID 1499)). Details: K562 CD11b/CD18 adhesion to fibrinogen, ATPlite luminescence; at 10 µM; active compounds read high.
Chain of Integrin beta-2 (Homo sapiens) + Integrin alpha-M (Homo sapiens) (P05107 whole entry, looked up, other chains not shown): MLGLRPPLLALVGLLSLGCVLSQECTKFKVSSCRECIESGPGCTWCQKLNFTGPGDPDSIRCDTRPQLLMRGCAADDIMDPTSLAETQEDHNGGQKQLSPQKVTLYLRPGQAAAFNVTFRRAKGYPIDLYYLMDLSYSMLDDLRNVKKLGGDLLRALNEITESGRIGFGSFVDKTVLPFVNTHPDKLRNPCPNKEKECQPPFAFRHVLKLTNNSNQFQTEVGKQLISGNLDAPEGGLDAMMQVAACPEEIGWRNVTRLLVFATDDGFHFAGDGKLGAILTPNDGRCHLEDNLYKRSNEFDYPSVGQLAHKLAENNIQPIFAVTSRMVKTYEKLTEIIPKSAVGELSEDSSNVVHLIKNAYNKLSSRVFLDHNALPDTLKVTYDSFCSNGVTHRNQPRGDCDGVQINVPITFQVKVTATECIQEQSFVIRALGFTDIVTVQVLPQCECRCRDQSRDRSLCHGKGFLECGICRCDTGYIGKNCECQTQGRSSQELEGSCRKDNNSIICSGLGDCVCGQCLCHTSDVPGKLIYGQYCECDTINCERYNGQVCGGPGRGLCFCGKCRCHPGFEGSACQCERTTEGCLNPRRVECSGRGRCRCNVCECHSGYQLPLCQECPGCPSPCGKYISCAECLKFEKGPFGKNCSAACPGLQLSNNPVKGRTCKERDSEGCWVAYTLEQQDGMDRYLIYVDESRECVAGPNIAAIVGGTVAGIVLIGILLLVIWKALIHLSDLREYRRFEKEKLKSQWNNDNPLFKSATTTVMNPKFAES
For `CCOC(=O)C1=C(C)N=C2c3ccccc3C(=O)C2C1c1ccc(Br)cc1` (configuration not stated), the activation was 4.9%.
With `O=C1N(Cc2ccc3c(c2)OCO3)c2ccccc2C1(O)c1c[nH]c2ccccc12` (configuration not stated) the activation was 65.9% (active).
Molecule `COc1cc(/C=N/NC(=O)CCc2n[nH]c(=O)[nH]c2=O)ccc1O` has an activation of 15.1%.
Molecule `C/C(=N/NC(=O)C1COc2ccccc2O1)c1ccco1` (configuration not stated) has an activation of 1.2%.
`O=C(Nc1ccc2c(c1)OCO2)c1ccc(N2C(=O)c3ccccc3C2=O)cc1` showed an activation of 23.5%.
For `Cc1csc(=Nc2ccccc2)n1CCO`, the activation was 0.8%.
In the case of `CCOc1ncccc1C(=O)N(C)CC(=O)Nc1ccc(F)cc1`, the activation is reported as -3.5%.
In the case of `Cc1cc(C)c(NC(=S)N2CCCC2C(=O)O)c(C)c1` (configuration not stated), the activation is reported as -3.4%.
`CCCC/C(C)=N/NC(=O)NC1CCCCC1` was tested, and the activation was -0.9%.
For `CCN(CC)c1ccc([N+](=O)[O-])cc1C(=O)O`, the activation was -7%.
For `Cc1ccc(S(=O)(=O)N2CCN(CC(=O)N/N=C/c3cc([N+](=O)[O-])ccc3Cl)CC2)cc1`, the activation was -2.8%.
`COc1cc(OC)c(C(=O)Nc2ccccc2-c2ccccc2)cc1OC` gave an activation of 6.2%.
`COc1cc(Cl)c(C)cc1NC(=O)[C@@H]1CCCN1C(=O)c1cccs1` showed an activation of -2.3%.
`Oc1c(Br)cccc1/C=N/Nc1c(F)c(F)c(F)c(F)c1F` gave an activation of -10.4%.
In the case of `CC(C)(C)c1ccc(C(=O)NCc2nnc(SCC(=O)N3CCCc4ccccc43)n2-c2ccccc2)cc1`, the activation is reported as -4.7%.
`CCOc1ccc(CCNC(=O)CSc2cc(=O)n(C)c3ccc(Cl)cc23)cc1OCC` gave an activation of 0.6%.
In the case of `CC1(C)Cc2nc3sc4c(SCC(=O)NC(c5ccccc5)c5ccccc5)ncnc4c3cc2CO1`, the activation is reported as 93.6% (active).
In the case of `O=C(NCCc1ccccn1)c1cc(-c2ccc(Cl)cc2)nc2ccccc12`, the activation is reported as 0.7%.
Molecule `CCN(c1ccc(NC(=O)COC(=O)CCc2nc3ccccc3n2-c2ccccc2)cc1)C(C)C` has an activation of 5.2%.
`COCCn1c(C)cc(C2=NNC(=Nc3ccc(F)cc3)SC2)c1C` was tested, and the activation was 120% (active).
`O=C(CN1CCN(c2ccccn2)CC1)N1CCc2ccccc21` gave an activation of 3.8%.
Work on `O=C1N(c2ccc(Cl)cc2)C(c2ccc(Cl)cc2)N2CCCN12` (configuration not stated) yielded an activation of 3.2%.
`COc1ccccc1CN(C)C(=O)C1(c2ccc(Cl)cc2)CC1` showed an activation of 11.3%.
`CC(C)Nc1nnc(SCC(=O)/C=C2\N(C)c3ccccc3C2(C)C)s1` showed an activation of 0%.
Molecule `O=C(N/N=C/c1cccc([N+](=O)[O-])c1)C1CC(=O)N(c2ccc(Br)cc2)C1` (configuration not stated) has an activation of -1.9%.
`O=C(COC(=O)c1ccc(Cl)nc1)NCc1ccc2c(c1)OCO2` gave an activation of 4%.
In the case of `Cc1cccc(NC(=O)Cn2c(=O)n(Cc3ccccc3)c(=O)c3c(C)c(C)sc32)c1`, the activation is reported as 6.7%.
Molecule `N#C/C(=C/c1cccc([N+](=O)[O-])c1)c1nnc2n1CCCCC2` has an activation of 1.1%.
`O=C(COC(=O)Cc1ccc(F)cc1)Nc1cc(S(=O)(=O)N2CCOCC2)ccc1N1CCCC1` gave an activation of -2.5%.
For `CNc1ccc(NC(C)=O)cc1[N+](=O)[O-]`, the activation was 2.9%.
`O=C(CCCCCNC(=O)c1ccccc1)N/N=C/c1ccccc1` gave an activation of -6.5%.
`CN1CCN(c2ccc(S(=O)(=O)Nc3ccccc3)cc2[N+](=O)[O-])CC1` showed an activation of -2.2%.
Molecule `COc1ccc(/C=C2/C(=O)OCc3cc(OC)c(OC)cc32)c(OC)c1` has an activation of 4%.
Work on `CC1CCN(c2ccc(C(=O)NCc3ccc4c(c3)OCO4)cc2[N+](=O)[O-])CC1` yielded an activation of 0.5%.
For `Cc1ccc(-c2nc(C)sc2CC(=O)OCC(=O)Nc2c(F)cccc2F)cc1`, the activation was -4%.
For `Fc1ccccc1CNC(=S)Nc1ccc(Cl)cc1`, the activation was -7.2%.
For `O=C(CSc1nc2ccccc2[nH]1)Nc1nc(-c2ccccc2)c(-c2ccccc2)o1`, the activation was -6.7%.
`Cc1ccc(-c2nnc(SCC(=O)N/N=C/c3cccs3)n2-c2ccc(C)cc2)cc1` was tested, and the activation was 9%.
In the case of `O=C(Cc1ccc(-c2ccccc2)cc1)NC(c1ccccc1)c1ccccc1`, the activation is reported as 0.5%.
In the case of `N#Cc1c(NC(=O)c2ccc(N3CCOCC3)c([N+](=O)[O-])c2)sc2c1CCCC2`, the activation is reported as -0.4%.
`O=C(COC(=O)Cn1cnc2ccccc2c1=O)NCC12CC3CC(CC(C3)C1)C2` was tested, and the activation was 5.2%.
Work on `CN(Cc1cccs1)C(=O)Cc1c[nH]c2ccccc12` yielded an activation of -1.9%.
Work on `Cc1ccc(S(=O)(=O)C2C(=O)NC3(C)CC2c2ccccc2O3)cc1` (configuration not stated) yielded an activation of 0.7%.
With `Cc1c(Cl)cnc(NC(=O)COC(=O)c2ccc(S(=O)(=O)NCc3ccco3)cc2)c1Cl` the activation was 12.8%.
For `Cc1ccc2[nH]cc(CCNC(=O)c3ccc([N+](=O)[O-])cc3)c2c1`, the activation was -1.3%.
Work on `CCOCCCNC(=O)C(=O)NCCCOCC` yielded an activation of -2.3%.
`O=C(Cn1cnc2ccccc21)N/N=C/c1ccco1` was tested, and the activation was -5.8%.
Work on `COc1ccc(C(=O)OCC(=O)NC(=O)CCSc2ccccc2)cc1` yielded an activation of 0.6%.
`CC(=C/c1ccccc1)/C=N/NC(=O)c1cc(C)oc1C` showed an activation of -1.7%.
`CN(Cc1ccccc1)C(=O)COC(=O)c1ccccc1Nc1ccccc1` showed an activation of -2.4%.
`Cc1c(C(=O)Nc2cccc(-c3nnc4n3CCCCC4)c2)oc2ccccc12` gave an activation of 0.4%.
`CC(C)CNC(=O)COC(=O)c1ccccc1OCC(=O)Nc1ccc(Br)cc1` showed an activation of 1%.
`O=C(CCCCn1c(=O)[nH]c2ccccc2c1=O)NCc1ccc2c(c1)OCO2` was tested, and the activation was -2%.
`CC(=O)Nc1ccc(NC(=S)NC(=O)c2ccc([N+](=O)[O-])c(C)c2)cc1` was tested, and the activation was 0.9%.
With `CC(C)CCSc1ncnc2c1oc1nc3c(cc12)COC(C)(C)C3` the activation was 6.2%.
`COc1cc2c3c(c1)/C(=C1/SC(=S)NC1=O)C(=O)N3C(C)(C)C=C2C` showed an activation of -7.7%.
In the case of `Cc1ccccc1NC(=O)CSC1=NCCN1`, the activation is reported as 3.2%.
`c1ccc(C2=Nc3cccc4cccc(c34)N2)cc1` was tested, and the activation was 7%.
In the case of `CCC1CCCCN1C(=S)Nc1ccc(SC(F)F)cc1` (configuration not stated), the activation is reported as 1.7%.
For `COc1ccc2c(CN3CCN(S(=O)(=O)c4cccs4)CC3)cc(=O)oc2c1`, the activation was 1.6%.
`Cc1ccc(-n2c(SCC(=O)N3c4ccccc4Sc4ccccc43)nnc2-c2ccncc2)cc1` gave an activation of 7.2%.
Molecule `CCOc1ccc(NC(=O)COc2ccc(C(=O)NC3CCCc4ccccc43)cc2OC)cc1` (configuration not stated) has an activation of 37%.
Work on `CCOC(=O)c1c(/N=C/c2cc(C)ccc2O)sc2c1CCC2` yielded an activation of -6%.
`Cc1ccc(-c2nnc(-c3ccc(NC(=O)c4cccs4)cc3)o2)cc1` was tested, and the activation was 161% (active).
For `CSCC[C@H](NC(=O)OC(C)(C)C)C(=O)N/N=C/c1cc2ccc(C)cc2nc1Cl`, the activation was 1.8%.
`CN(C)CCCNC(=S)NCc1ccc(Cl)cc1` gave an activation of 2.8%.
For `Cc1cc2oc(=O)cc(CN3CCN(S(=O)(=O)c4cccs4)CC3)c2cc1C(C)C`, the activation was -0.5%.
For `Cc1sc2ncnc(Sc3nc4ccccc4s3)c2c1C`, the activation was 12.1%.
`COc1ccc(NC(=O)c2ccc(C#CC(C)(C)O)cc2)cc1` gave an activation of 2.8%.
Work on `COC(=O)c1ccc(C(=O)OC)c(NC(=S)N2CCN(c3cc(Cl)ccc3C)CC2)c1` yielded an activation of -1.1%.
`Cc1ccc2nc(SCc3cn4c(C)cc(C)nc4n3)[nH]c2c1` was tested, and the activation was -2.3%.
In the case of `Cc1ccc(-c2nn(-c3ccccc3)cc2C(=O)Nc2cccc(S(=O)(=O)N3CCOCC3)c2)cc1`, the activation is reported as -0.1%.
With `Cc1ccc(NC(=O)CC2C(=O)N(Cc3ccccc3)C(=S)N2NC(=O)c2cccc(F)c2)c(C)c1` (configuration not stated) the activation was 2.6%.
With `O=C(Oc1ccccc1Cl)c1ccc(N2CCOCC2)c([N+](=O)[O-])c1` the activation was -0.9%.
`COc1ccc(NC(=O)CN2C(=O)C(c3ccccc3)=NC23CCCCCC3)cc1OC` was tested, and the activation was -1.4%.
`CCCOC(=O)c1c(NC(=O)c2cnn3c2NC(c2ccccc2)CC3C(F)(F)F)sc2c1CCCC2` (configuration not stated) showed an activation of 62.7%.
For `C=CCSc1nc(Cc2ccc(Cl)cc2)nc2ccccc12`, the activation was 69.1% (active).
`COc1ccc(CN2C(=O)CC(Cc3ccc(C)cc3)C2=O)cc1OC` (configuration not stated) gave an activation of -1.2%.
Molecule `COc1ccc(Cl)cc1NC(=O)[C@@H]1CCCN1C(=O)c1cccs1` has an activation of 2.8%.
In the case of `O=C(COC(=O)Cn1cnc2ccccc21)Nc1cccc2c1C(=O)c1ccccc1C2=O`, the activation is reported as 7.9%.
`COc1ccc(OC)c(/C=C/C(=O)OCC(=O)Nc2ccc3c(c2)OCCO3)c1` was tested, and the activation was -3.7%.
`O=C(CCCN1C(=O)/C(=C/c2ccco2)SC1=S)Nc1ccccc1` gave an activation of 2.1%.
With `CC(NC(=O)CSc1nc2c(cc1C#N)CN(C)CC2)c1ccccc1` (configuration not stated) the activation was -1.5%.
`O=C(Oc1ccc([N+](=O)[O-])cc1)c1ccc(Cl)c(S(=O)(=O)N2CCCCC2)c1` was tested, and the activation was -4.7%.
In the case of `Cc1ccc(O)c(CCc2ccccc2)n1`, the activation is reported as -3.8%.
`O=C(COC(=O)c1cc2c(s1)CCCC2)NCc1ccccc1Cl` gave an activation of -0.1%.
In the case of `C/C(CC1CC(C)(C)OC1=O)=N/Nc1nc(-c2ccccc2)cs1` (configuration not stated), the activation is reported as -0.2%.
`O=C(Nc1ccccc1Cl)c1ccccc1S(=O)(=O)c1ccccc1[N+](=O)[O-]` gave an activation of 1%.
Molecule `CCCN1CNC(=S)N(CCc2ccccc2)C1` has an activation of 5.1%.
With `CC(=O)Nc1ccc(S(=O)(=O)N2CCN(c3ccc([N+](=O)[O-])c(NCCN4CCOCC4)c3)CC2)cc1` the activation was 8.9%.
`O=C(Cn1nnc(-c2ccccc2)n1)NCc1ccc2c(c1)OCO2` was tested, and the activation was -1.1%.
In the case of `Cc1cc(C)cc(C(=O)N2CCN=C2SCc2ccc([N+](=O)[O-])cc2)c1`, the activation is reported as 0.8%.
